Laboratory results reported in PubChem BioAssay (NCATS).
Records with an inconclusive call do not appear. Entries that show only a call come without a potency. Activity calls are given as the source filed them. Calls come from the whole dose curve; as a rule, active = well fitted curve in the direction sought with a large enough effect; inconclusive = small, poorly fitted or top-dose-only effect, or another doubt; inactive = no such curve, though single readings can be large; an effect the other way counts as inactive or inconclusive.

Key:
[1] = molecular target: Aldehyde dehydrogenase, mitochondrial (Homo sapiens) (UniProt P05091); experiment: qHTS for Inhibitors of the Aldehyde Dehydrogenase Family (ALDH2) Primary screen (AID 2061308); note: nearly all actives have a fitted effect of over 55% in size
[2] = molecular target: Retinaldehyde dehydrogenase 3 (Homo sapiens) (UniProt P47895); experiment: qHTS for Inhibitors of the Aldehyde Dehydrogenase Family (ALDH1A3) Primary screen (AID 2061315)

SMILES	Potency [1]	Potency [2]
O=C(Cn1nc(-c2ccc(OC(F)(F)F)cc2)ccc1=O)NCCc1ccccc1	inactive	inactive
NC(=O)c1ccccc1C[C@H](C(=O)O)N1C(=O)c2ccc(C(=O)O)cc2C1=O	inactive	inactive
COc1cc(O)c(C(CC(=O)N2CCC(Cc3ccccc3)CC2)c2ccc(C)cc2)c(OC)c1 (stereo unspecified)	inactive	inactive
Cc1ccnc(NC(=S)N2CC[C@@H](Nc3cccc(C(F)(F)F)c3)C2)c1	inactive	inactive
O=C(Cc1ccc(Cl)c(Cl)c1)Nc1ccc(S(=O)(=O)NCc2ccco2)cc1	inactive	inactive
Nc1nc(N)c2c(OCC3CCN(Cc4ccccc4F)CC3)cccc2n1	inactive	inactive
COc1ccccc1OCCN1CC(COc2cccc3[nH]c4ccccc4c23)OCC1=O (stereo unspecified)	inactive	inactive
O=C1CCc2cc(Cl)c(S(=O)(=O)Nc3ccc(Cl)c(Cl)c3)cc2N1	inactive	inactive
O=C1CCc2cc(S(=O)(=O)Nc3cccc4ccccc34)ccc2N1	inactive	inactive
COc1ccccc1-n1cnc2cc(C(=O)N3CCCCC3)ccc21	inactive	inactive
COc1cc(-c2ncn(/C=C\C(=O)OC(C)C)n2)cc(C(F)(F)F)c1	inactive	inactive
C[C@@H]1O[C@@H](O[C@H]2[C@H](O[C@H]3CC[C@@]4(C)C(CC[C@]5(C)C4C=C[C@]46OC[C@@]7(CCC(C)(C)C[C@H]74)[C@@H](O)C[C@]65C)[C@]3(C)CO)O[C@H](CO)[C@@H](O)[C@@H]2O[C@@H]2O[C@H](CO)[C@@H](O[C@@H]3O[C@@H](C)[C@H](O)[C@@H](O)[C@H]3O)[C@H](O)[C@H]2O)[C@H](O)[C@H](O)[C@H]1O (stereo partly specified)	inactive	inactive
Cc1cc2c(s1)c1cnn(Cc3ccc(C(=O)O)cc3)c(=O)c1n2C	inactive	inactive
CCOc1ccc(CCNC(=O)c2cc3sccc3n2C)cc1OCC	inactive	inactive
Cc1ccc(S(=O)(=O)Nc2cnccc2C(=O)Nc2ccc(-c3nc4ccccc4[nH]3)cc2)cc1	inactive	inactive
N#Cc1nc(-c2cccc3ccccc23)oc1NCC#CCOC(=O)c1cccs1	inactive	inactive
Cc1ccc(-c2ccc(=O)n(CC(=O)NCCc3ncc[nH]3)n2)cc1	inactive	inactive
Cc1cc(OCCCSc2nc(-c3ccc(C(C)(C)C)cc3)nc3cc(=O)[nH]n23)ccc1Cl	inactive	inactive
Cc1cccc(C)c1OCc1cccc(C2Nc3ccccc3C(=O)N2Cc2ccco2)c1 (stereo unspecified)	inactive	inactive
O=C(Nc1ccc(-c2nc3ccccc3[nH]2)cc1)Nc1ccc2c(c1)OCCO2	inactive	inactive
O=C(O)c1ccc(O)c2ncc(-c3cccc(N4CCOCC4)c3)cc12	inactive	inactive

SMILES	Potency [1]	Potency [2]
Cc1cc(C)nc(NC(=S)N2CCN(c3cc(Br)cc(C(F)(F)F)c3)CC2)c1	inactive	inactive
O=c1cc(CN2CCCN(c3ccc(C(F)(F)F)cn3)CC2)nc2ccccn12	inactive	inactive
COC(=O)c1ccc(-c2c(NC(C)=O)sc3c2CCNC3)cc1	inactive	inactive
O=C(O)c1ccc(O)c2ncccc12	inactive	inactive
C=C1C(=O)OC2/C=C(/C)C3=CC(=O)C(C)(CC(OC(=O)/C(C)=C/COC(C)=O)C12)O3 (stereo unspecified)	inactive	inactive
CCN(CC)CCCCn1c(-c2ccccc2)nc2c(NCc3ccccc3)nc(C)nc21	inactive	inactive
CCCCn1cnc2cc(C(=O)N3CCCCC3)ccc21	inactive	inactive
CCC1(CC)CCN(C(=O)CC(c2ccc3c(c2)OCO3)c2c(O)cc(OC)cc2OC)C1 (stereo unspecified)	inactive	inactive
NC(=O)c1cccc(-c2noc(-c3ccccc3C(F)(F)F)n2)c1	inactive	inactive
O=Cc1nc(Nc2cc(F)cc(F)c2)nc(NC2CCCC2)n1	inactive	inactive
OC(c1ccccc1)(c1ccccc1)c1cnc2ccccn12	inactive	inactive
O=[S+]([O-])(c1ccc2c(c1)OCCO2)N1CCN([S+](=O)([O-])c2c(F)cc(F)cc2Br)CC1	inactive	inactive
O=C(CSc1nc2ccccc2[nH]1)N1CCOCC1	inactive	inactive
Cc1nc(N2CCOCC2)c2nc(-c3ccccc3)n(CCCN3CCCCC3C)c2n1 (stereo unspecified)	inactive	inactive
O=C(Nc1cccc(-c2nn3c(=O)cc(N4CCNCC4)nc3s2)c1)C1CCNCC1	inactive	inactive
Oc1ccc(CNc2cccc(C(F)(F)F)c2)c2cccnc12	inactive	inactive
CN(C)c1cccc(-c2ccnc(N3CCC(C(N)=O)CC3)n2)c1	inactive	inactive
O=C(OCC#CCSc1nnc(-c2cccc3ccccc23)o1)C1CCC1	inactive	inactive
O=C1CCCC2=C1C(c1[nH]ncc1Cl)NC(=NCc1ccccn1)N2 (stereo unspecified)	inactive	inactive
COc1ccc(-c2ccc3ncnc(NCc4ccc(C)o4)c3c2)cc1OC	inactive	inactive
COc1ccc(-c2ccc(=O)n(CC(=O)NCCc3ccccc3)n2)cc1OC	inactive	inactive

SMILES	Potency [1]	Potency [2]
N#CN1CCC(NS(=O)(=O)c2cccc(C(F)(F)F)c2)CC1	inactive	inactive
O=C(Nc1ccccc1)C1CCN(c2ncc(-c3ccc4c(c3)OCCCO4)s2)CC1	inactive	inactive
Cn1c2cc(B(O)O)sc2c2cnn(Cc3ccc(F)cc3F)c(=O)c21	inactive	inactive
c1nc(NCc2ccoc2)c2cc(-c3ccc4c(c3)OCO4)ccc2n1	inactive	inactive
O=c1c2ccccc2nc2sc(NCc3ccc(Cc4ccccc4)cc3)nn12	inactive	inactive
O=C(Cc1nc2ccc(Cl)cc2[nH]1)Nc1ccc(S(=O)(=O)Nc2nccs2)cc1	inactive	inactive
O=C(Nc1cccnc1)C1CCCCC1	inactive	inactive
CCC(OC(=O)c1ccc(S(C)(=O)=O)c([N+](=O)[O-])c1)C(=O)NC1C2CC3CC(C2)CC1C3 (stereo unspecified)	inactive	inactive
COC1CC(O[C@H]2CC[C@]3(C)C4CC[C@]5(C)C(C6=CC(=O)OC6)=CCC56OC46CC[C@@H]3C2)OC(C)C1O[C@@H]1O[C@H](CO[C@@H]2O[C@H](CO)[C@@H](O)[C@H](O)[C@H]2O)[C@@H](O)[C@H](O)[C@H]1O (stereo partly specified)	inactive	inactive
Cc1cc(C)nc(NC(=S)N2CCN(c3ccc4nncn4c3)CC2)c1	inactive	inactive
N#Cc1nc(Nc2cc(F)cc(F)c2)nc(NC2CCCC2)n1	inactive	inactive
COc1ccc(C2Nc3ccccc3C(=O)N2Cc2ccco2)cc1COc1ccccc1C (stereo unspecified)	inactive	inactive
Fc1ccc(Nc2nc(-c3ccnc(N4CCCCC4)c3)nc3ccccc23)cc1F	inactive	inactive
CN(Cc1nccs1)c1ncnc2ccc(-c3ccc4c(c3)OCO4)cc12	inactive	inactive
CC(=O)Nc1ccc(S(=O)(=O)Nc2nccs2)cc1	inactive	inactive
CCOc1ccccc1OCCNC(C)Cc1ccc(OC)c(S(N)(=O)=O)c1 (stereo unspecified)	inactive	inactive
Oc1ccc(CCc2ccccc2F)c2cccnc12	inactive	inactive
CCc1ccc(NC(=O)C(=O)NNC(=O)Cc2ccc(Cl)c(Cl)c2)cc1	inactive	inactive
Cc1ccc(NS(=O)(=O)c2ccc3c(c2)NC(=O)CO3)cc1C	inactive	inactive
O=S(=O)(NCC1CN(S(=O)(=O)c2ccc3c(c2)OCCO3)C1)c1c(F)cccc1F	inactive	inactive
Cc1cc(C)nc(NC(=S)N2CCN(c3nccs3)CC2)c1	inactive	inactive

SMILES	Potency [1]	Potency [2]
O=C(Nc1ncc(Cc2ccc(C(F)(F)F)cc2)s1)c1cnc(-c2ccccc2)s1	inactive	inactive
O=C1CCc2cc(S(=O)(=O)Nc3cccc(F)c3)ccc2N1	inactive	inactive
Cc1ccnc(NC(=S)N2CC3CN(c4ncc(C(F)(F)F)cc4Cl)CC3C2)c1 (stereo unspecified)	inactive	inactive
Cc1cc(C)n2ncc(C(=O)Nc3ccccc3Sc3ccccc3)c2n1	inactive	inactive
COc1ccccc1C(=O)N1CCc2cc(-c3nc(NC(=O)Cc4ccc5c(c4)OCO5)sc3C)ccc21	inactive	inactive
Cc1ccc(/C=C/C(=O)Nc2cccc([S+](=O)([O-])Nc3ccccc3F)c2)cc1	inactive	inactive
O=[S+]([O-])(Nc1ccccc1)c1ccc(NCc2cccc(C(F)(F)F)c2F)cc1	inactive	inactive
CC(=O)c1ccc(N2CCN(S(=O)(=O)c3ccc4c(c3)CC(=O)N4)CC2)cc1	inactive	inactive
Cc1csc(CNc2ncnc3ccc(-c4ccc5c(ccn5C)c4)cc23)c1	inactive	inactive
CCOc1ccc(CCNC(=O)c2ccc3ccccc3n2)cc1OCC	inactive	inactive
COc1ccc(NC(=O)CSc2nnc(-c3cccc(S(=O)(=O)N4CCCC4)c3)n2-c2ccccc2)cc1	inactive	inactive
COc1cc2c(s1)c1cnn(Cc3ccccc3F)c(=O)c1n2C	inactive	inactive
O=C(OCC#CCSc1nnc(-c2cccc3ccccc23)o1)c1ccc(F)nc1	inactive	inactive
O=C(NCCc1ccc2c(c1)OCO2)c1cc2sccc2[nH]1	inactive	inactive
COc1cccc(CNc2ccc(S(=O)(=O)Nc3cc(C)on3)cc2)c1O	inactive	inactive
CCOC(=O)c1c(CNCc2ccccc2F)c2sc(C)cc2n1C	inactive	inactive
NC(=O)C1CCN(c2nc(-c3ccccc3)cs2)CC1	inactive	inactive
C=C1C(=O)O[C@H]2[C@H]1CC/C(C)=C/CC[C@@]1(C)O[C@@H]21	inactive	inactive
Cc1ccc(NC(=O)CN2C(=O)N/C(=C\c3cccn3-c3ccc([S+](N)(=O)[O-])cc3)C2=O)cc1	inactive	inactive
CCCc1c(C(C)C)nc(C(C)C)c([C@@H](C)O)c1-c1ccc(F)cc1O	inactive	inactive
